This is a sample that favours compounds with a hit; in the whole collection about 19% have one here.
TDP1 cell noCPT = qHTS for Inhibitors of human tyrosyl-DNA phosphodiesterase 1 (TDP1): qHTS in cells in absence of CPT. AID 686978, 2013. actives 15% (n = 420,000). DT40 Tdp1-/- hTDP1 cells, no CPT, ATP luminescence, 48 h. Potency, µM (series often up to 46.2 µM), for the others: at the highest dose activity change, negative = growth inhibition, hits mostly inhibitors; further: potency means the concentration at half of the fitted maximal effect; nearly all actives have a fitted effect of over 55% in size
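Chicken DT40 Tdp1-/- cells stably complemented with human TDP1 were seeded at 400 cells/well with DMSO in place of 20 nM camptothecin. After compound pinning, cells grew at least 48 hr at 37 °C; viability read by CellTiter-Glo luminescence.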
IL-1B inflam inh = qHTS for Inhibitors of Inflammasome Signaling: IL-1-beta AlphaLISA Primary Screen; THP-1 LPS/ATP IL-1B secretion, AlphaLISA, 16 h; stronger effect = lower value; activity change, % at 57.5 µM; actives 4.7% (n = 360,000); in the data active means activity change below about -50%; inconclusive means mostly about -30% to -49%
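THP-1 cells pretreated 1 hr with compounds (up to 57.5 uM final), then stimulated with LPS (250 ng/mL final) plus ATP (1.25 mM final); secreted IL-1B measured by AlphaLISA after 16 hr, decreased signal indicating inhibition.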
HT1080NT lethal = qHTS for induction of synthetic lethality in tumor cells producing 2HG: qHTS for the HT-1080-NT fibrosarcoma cell line. HT-1080-NT fibrosarcoma viability, CellTiter-Glo ATP luminescence, 48 h. Potency, µM (top dose mostly 46.1 µM), inactives show at the top dose activity, negative = less viability, actives largely listed as cytotoxic. actives 1.6% (n = 360,000). AID 686970, 2013;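 further: NT is the 2HG producing partner of a matched IDH1 knockdown line; potency means the concentration at half of the fitted maximal effect; 0% = DMSO-treated cells and -100% = media-only wells without cells; nearly all actives have a fitted effect of over 55% in size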
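750 cells/well, RPMI + 5% FBS; 2 h settle, compound pin-transfer, 48 h at 37 degrees C. CellTiter-Glo 10 min RT, luminescence. Normalized to DMSO and media-only wells.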
HT1080 IDH1KD tx = qHTS for induction of synthetic lethality in tumor cells producing 2HG: qHTS for the HT-1080-IDH1KD cell line; actives 2% (n = 360,000); Potency, µM (series often up to 46.1 µM), inactives show at the top dose activity, negative = toxicity, usual class: cytotoxic; HT-1080 IDH1 knockdown viability, ATP luminescence, 48 h;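 further: potency means the concentration at half of the fitted maximal effect; 0% = DMSO wells and -100% = cell-free medium wells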
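HT-1080-IDH1KD cells (IDH1 knocked down), 750/well in RPMI with 5% FBS, treated with compound 48 h at 37 degrees C. Viability by CellTiter-Glo luminescence, normalised to DMSO and no-cell wells; concentration-response curves classed.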
DT40 TDP1 CPT = qHTS for Inhibitors of human tyrosyl-DNA phosphodiesterase 1 (TDP1): qHTS in cells in presence of CPT. chicken DT40 Tdp1-/-;hTDP1 cells + 20 nM CPT, ATP luminescence, 48 h. Potency, µM (titrated, usually from 46.2 µM), inactives show at the top dose activity change, negative = growth inhibition, usual class: inhibitors. actives 12% (n = 420,000). AID 686979, 2013; further: potency means the concentration at half of the fitted maximal effect; nearly all actives have a fitted effect of over 55% in size
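Chicken DT40 Tdp1-/- cells stably complemented with human TDP1 were seeded at 400 cells/well in medium containing 20 nM camptothecin, exposed to pin-transferred compounds, and grown at 37 °C for at least 48 hr. Viability was read as ATP luminescence.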
The depositor's hits bear a star; u = inconclusive; x = no result given; [ ] = remark or other dose. Unless noted, the call rests on the fitted dose curve; in most records, active means well fitted curve in the direction sought with a large enough effect; inconclusive means small, poorly fitted or top-dose-only effect, or another doubt; inactive means no such curve, though single readings can be large; an effect the other way counts as inactive or inconclusive. Unless noted, on the % scale 0 is the no-effect control and ±100 the full control effect.

SMILES	TDP1 cell noCPT	IL-1B inflam inh	HT1080NT lethal	HT1080 IDH1KD tx	DT40 TDP1 CPT
Cc1ccc(C(C(=O)NCC2CCCO2)N(C(=O)c2snc(C(N)=O)c2N)c2ccccc2F)o1 (configuration not stated)	u	u	-1%	-1%	u
CCOC(=O)c1c(NC(=O)c2ccc(S(=O)(=O)N(C)C)cc2)sc2c1CCN(C)C2	16µM*	x	x	x	23µM*
CCC(CC)C(=O)c1c[nH]c(C(=O)NCCc2ccccn2)c1	u	-11	u	25%	u
CCOc1ccc(N2CC(C(=O)Nc3ncccc3C)CC2=O)cc1 (configuration not stated)	6%	8	3%	3%	4%
Cc1cc(N2CCOCC2)nc2ccc(NC(=O)CCC(=O)N3CCC(C)CC3)cc12	u	8	13%	10%	1%
COc1ccc(-c2ccc(C(=O)N(C)Cc3csc(C)n3)c(N3CCC(N4CCc5ccccc5C4)CC3)n2)cc1	-21%	x	x	x	8%[9.04 µM]
CCCCNC(=O)[C@@H]1CC=C[C@@H]2CCN(CCCC)C(=O)[C@@H]21	u	x	x	x	-16%
COc1ccc(/C=C2\CCc3ccccc3C2=O)cc1OC	u	10	2%	0%	u
Cn1c(=O)oc2cc(S(=O)(=O)NCCC(=O)Nc3ccc(F)cc3F)ccc21	-14%	x	x	x	-7%
Cc1ccc(Nc2c(-c3ccc(N4CCOCC4)cc3)nc3cccc(C)n23)cc1	23µM*	x	x	x	23µM*
C=CCn1c(=O)c2ccccc2n2c(SCC(=O)Nc3sc(C)c(CC)c3C(=O)OCC)nnc12	16µM*	-28	11%	-1%	u
O=C(Nc1ccccc1)N(Cc1cccc(Cl)c1)c1ccccn1	u	x	x	x	23µM*
CCOc1c(Br)cc(CNC2CCCCCCC2)cc1OC	15µM*	-94*	-15%	-17%	21µM*
CC(C)CNC(=O)c1cc(-c2ccco2)on1	18µM*	-20	3%	6%	16µM*
Cc1cccc(CS(=O)(=O)c2ncc(Cl)c(C(=O)Nc3c(C)cccc3C)n2)c1	4.1µM*	-66*	u	15µM*	3.7µM*
O=C(Cc1cccc(NC(=O)C2CCN(C(=O)CCc3ccccc3)CC2)c1)Nc1cccc(C(=O)N2CCCCC2)c1	18µM*	11	-10%	-3%	u
Cc1cc(NC(=O)c2cccs2)n(-c2nc3ccccc3[nH]2)n1	21µM*	-25	u	u	u
Cc1ccc(Nc2c(-c3cccc(Cl)c3)nc3cccc(C)n23)cc1	16µM*	x	x	x	u
O=S1(=O)N[C@H](Cc2ccccc2)COc2cccc(N3CCC[C@@H]3CO)c21	u	-11	0%	-3%	-5%
Cc1nc(NC(=O)c2cccc(Cl)c2)sc1C(=O)N1CCCCC1	18µM*	u	-4%	0%	18µM*
CC1CCCN(CCOCCOc2ccc(Br)cc2Cl)C1 (configuration not stated)	18µM*	u	u	u	18µM*
CCOc1ccc2nc(NCCO)[nH]c2c1	-23%	44	1%	11%	-16%
O=C(NCc1ccc(F)cc1)c1ccc2c(c1)N(Cc1ccc(F)cc1Cl)C(=O)CS2	-24%	x	x	x	5%
COc1cccc(OC)c1C(=O)N1CCN(Cc2ccc3c(c2)OCO3)CC1	u	3	2%	1%	u
COc1ccc(S(=O)(=O)N(Cc2nc(-c3cccc(C)c3)no2)C2CCCCC2)cc1	u	x	x	x	15µM*
SMILES	TDP1 cell noCPT	IL-1B inflam inh	HT1080NT lethal	HT1080 IDH1KD tx	DT40 TDP1 CPT
CC(C)C(=O)NC(c1cccc([N+](=O)[O-])c1)c1c(O)ccc2ccccc12 (configuration not stated)	-12%	45	-23%	-22%	4%
COc1ccccc1-c1nnc(Nc2nc3c(OC)cccc3s2)o1	0.73µM*	81	0.92µM*	0.46µM*	0.92µM*
Cc1ccc(C(=O)N/C(=C/c2ccccc2)C(=O)NCC2CCCO2)cc1 (configuration not stated)	-16%	-16	12%	15%	-7%
c1ccc2c(c1)nc(CN1CCOCC1)n1c3ccccc3nc21	16µM*	-21	-19%	-4%	13µM*
CCCC1OC2CC3C4CCC5=CC(=O)C=CC5(C)C4C(O)CC3(C)[C@]2(C(=O)CO)O1 (some centres not stated)	u	x	x	x	16µM*
COc1ccc(Cl)cc1NS(=O)(=O)c1cccc(C(=O)NCCCN2CCOCC2)c1	-20%	11	0%	0%	-17%
COc1ccc(CCNC(=O)c2cc3ccc(Cl)cc3nc2N)cc1	5.8µM*	0	-13%	u	u
O=C(NCc1cccs1)c1ccc(CSc2nc3ccncc3n2Cc2cccc(F)c2)cc1	21µM*	x	x	x	u
Fc1ccccc1-c1nc(NCC2CC2)nc2ccsc12	u	1	1%	-11%	u
OC[C@H]1O[C@H](c2nc(-c3nc(-c4cccs4)no3)cs2)C[C@@H]1O	-20%	-80*	5%	0%	-17%
Cc1cc(C(=O)CSc2nc3ccccc3c(=O)[nH]2)c(C)n1CC1CCCO1 (configuration not stated)	10µM*	-18	u	-19%	13µM*
O=C(Cc1cccs1)NCc1ccc(F)cc1	0%	-1	9%	3%	8%
CC(CCc1ccco1)NC(=O)CCc1nnc2ccc(NCc3ccc(Cl)cc3)nn12 (configuration not stated)	-16%	-1	1%	-2%	1%
Cc1ccc(-n2ncc(C(=O)N3CCc4ccccc4C3)c2NC(=O)c2ccco2)cc1C	-23%	0	11%	7%	-11%
C=CCn1c(SCC(=O)N2CCc3ccccc3C2)nc2sc(C)c(C)c2c1=O	u	-6	-4%	1%	18µM*
CN(Cc1nc(-c2ccc(C(F)(F)F)cc2)no1)C1CCOCC1	-1%	25	9%	9%	-16%
